According to PubChem BioAssay (Tox21):
Several values for one entry are separate records, joined by “and”; a condition that tells them apart may be missing. Identical values can stand only once. Results filed as inconclusive are left out. More than one record can exist for a structure, and the calls need not agree. Activity calls are given as the source filed them. Calls follow the shape of the dose curve; as a rule, active = well fitted curve in the direction sought with a large enough effect in the repeat runs; inconclusive = weak or mixed curves; inactive = no such curve, though single readings can be large; an effect the other way counts as inactive or inconclusive.

Tests used:
[1] = A CellTox Green Cytotoxicity Assay to monitor cytotoxicity in HEK293 cells - 40 hour (AID 1224871); also: nearly all actives have a fitted effect of over 45% in size
Summary of the method: (§1)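 HEK293 cells, 600/well, were preincubated 5 hours and then exposed to compounds at 37 C for up to 40 hours. A cell-impermeant cyanine dye staining dead-cell DNA was read by fluorescence at 0, 8, 16, 24, 32 and 40 h time points.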

[2] = qHTS RealTime-Glo MT Cell Viability Assay in HEK293 cells - 16 hour (AID 1224872); also: nearly all actives have a fitted effect of over 50% in size
Summary of the method: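 Homogeneous bioluminescent viability format in HEK293 cells (600 cells/well). Following 5 h at 37 C/5% CO2, 23 nL compound was pintooled; the signal was measured repeatedly during 40 h incubation.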

[3] = qHTS RealTime-Glo MT Cell Viability Assay in HepG2 cells - 8 hour (AID 1224873); also: nearly all actives have a fitted effect of over 55% in size
Summary of the method: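 Real-time viability: cells seeded at 600 per well together with NanoLuc and cell-permeant prosubstrate, compounds added after 5 h incubation. Luminescence tracked at 0, 8, 16, 24, 32 and 40 h of exposure.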

[4] = qHTS RealTime-Glo MT Cell Viability Assay in HEK293 cells - 40 hour (AID 1224874); settings: RealTime-Glo luminescence; max response: stronger effect = lower value; also: nearly all actives have a fitted effect of over 50% in size
Summary of the method: (§2)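 600 cells/well were plated with the nonlytic NanoLuc/prosubstrate reagent, pre-incubated 5 h, then given 23 nL of compound in DMSO. Incubation at 37 C for 40 h, with luminescence from viable-cell-reduced substrate read repeatedly from 0 h.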

[5] = A CellTox Green Cytotoxicity Assay to monitor cytotoxicity in HEK293 cells - 24 hour (AID 1224875); also: nearly all actives have a fitted effect of over 45% in size
Summary of the method: as §1

[6] = A CellTox Green Cytotoxicity Assay to monitor cytotoxicity in HepG2 cells - 16 hour (AID 1224876); also: nearly all actives have a fitted effect of over 45% in size
Summary of the method: (§3)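 HepG2 cells, 600/well, preincubated 5 h with CellTox Green dye, then exposed to Tox21 compounds in DMSO at 37 C for up to 40 h. Dead-cell DNA fluorescence read at the indicated time point.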

[7] = qHTS RealTime-Glo MT Cell Viability Assay in HepG2 cells - 32 hour (AID 1224877); also: nearly all actives have a fitted effect of over 55% in size
Summary of the method: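 Cell number in HepG2 cultures estimated from NanoLuc luminescence generated by metabolic reduction of a prosubstrate by living cells. The homogeneous, nonlytic format allowed repeated reads at 0, 8, 16, 24, 32 and 40 h of compound exposure.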

[8] = A CellTox Green Cytotoxicity Assay to monitor cytotoxicity in HepG2 cells - 24 hour (AID 1224878); also: nearly all actives have a fitted effect of over 45% in size
Summary of the method: as §3

[9] = A CellTox Green Cytotoxicity Assay to monitor cytotoxicity in HepG2 cells - 40 hour (AID 1224879); also: nearly all actives have a fitted effect of over 40% in size
Summary of the method: as §3

[10] = qHTS RealTime-Glo MT Cell Viability Assay in HEK293 cells - 0 hour (AID 1224880); also: nearly all actives have a fitted effect of over 45% in size
Summary of the method: as §2
% is scaled to controls: 0 for no effect and ±100 for the full control effect; potency is read from the fitted curve at half-maximal effect.

Nc1c(Cl)cc([N+](=O)[O-])cc1Cl
inactive: Potency [1] | Potency [2] | Potency [3] | max response [4] -14.9% | Potency [5] | Potency [6] | Potency [7] | Potency [8] | Potency [9]

C[C@]12CCC(=O)C(O)=C1CC[C@@H]1[C@@H]2CC[C@]2(C)C(=O)CC[C@@H]12
inactive: Potency [1] | Potency [2] | Potency [3] | max response [4] -15.6% | Potency [5] | Potency [6] | Potency [7] | Potency [8] | Potency [9] | Potency [10]

CCC(CC)Nc1c([N+](=O)[O-])cc(C)c(C)c1[N+](=O)[O-]
inactive: Potency [1] | Potency [2] | Potency [3] | max response [4] 7.22% | Potency [5] | Potency [6] | Potency [7] | Potency [8] | Potency [9] | Potency [10]

N[C@@H](Cc1ccc(N(CCCl)CCCl)cc1)C(=O)O
inactive: Potency [1] | Potency [2] | Potency [3] | Potency [5] | Potency [6] | Potency [7] | Potency [10]
active: Potency [4] 4.69 µM

Oc1cc(Cl)c(Cl)cc1Cl
inactive: Potency [1] | Potency [2] | Potency [3] | max response [4] -18.2% and -12.4% | Potency [6] | Potency [7] | Potency [8] | Potency [9]

COP(=O)(OC)OC
19.7 µM (active) and inactive: Potency [9]
inactive: Potency [1] | Potency [2] | Potency [3] | max response [4] 4.65% | Potency [6] | Potency [7] | Potency [8]

C=CCc1ccc2c(c1)OCO2
inactive: Potency [1] | Potency [2] | Potency [3] | max response [4] 13.1% and 2.61% | Potency [5] | Potency [6] | Potency [7] | Potency [8] | Potency [9] | Potency [10]

O=c1oc2ccccc2c(O)c1C(CC(O)c1ccc(-c2ccc(Br)cc2)cc1)c1ccccc1 (configuration not stated)
active: Potency [10] 18.4 µM and 12 µM
inactive: Potency [1] | Potency [2] | Potency [3] | max response [4] -3.76% and 7.1% | Potency [5] | Potency [6] | Potency [7] | Potency [8] | Potency [9]

O=[N+]([O-])c1c(Cl)c(Cl)c(Cl)c(Cl)c1Cl
21.8 µM (active) and inactive: Potency [1]
inactive: Potency [2] | Potency [3] | max response [4] 2.95% and 16.6% | Potency [5] | Potency [6] | Potency [7] | Potency [8] | Potency [9] | Potency [10]

CCOP(=S)(OCC)O/N=C(\C#N)c1ccccc1
inactive: Potency [1] | Potency [2] | Potency [3] | max response [4] 6.15% and 1.47% | Potency [6] | Potency [7] | Potency [8] | Potency [9] | Potency [10]

N#CCCCl
inactive: Potency [1] | Potency [2] | Potency [3] | max response [4] 2.74% and -10.7% | Potency [6] | Potency [7] | Potency [8] | Potency [9]

Oc1cc(Cl)ccc1Oc1ccc(Cl)cc1Cl
active: Potency [1] 44.7 µM | Potency [2] 22.4 µM and 23.9 µM | Potency [3] 22.4 µM and 23.9 µM | Potency [4] 34.1 µM | Potency [6] 44.7 µM and 19 µM | Potency [7] 25.1 µM | Potency [8] 22.4 µM and 21.3 µM | Potency [9] 25.1 µM and 23.9 µM

O=C1C=CC(=O)C=C1
inactive: Potency [1] | Potency [2] | Potency [3] | max response [4] 13.4% | Potency [6] | Potency [7] | Potency [8] | Potency [9]

C[C@]12CCC(=O)C[C@@H]1CC[C@@H]1[C@@H]2CC[C@]2(C)[C@@H](O)CC[C@@H]12
active: Potency [2] 21.6 µM | Potency [4] 21.6 µM
43.1 µM (active) and inactive: Potency [1]
inactive: Potency [3] | Potency [6] | Potency [7] | Potency [8]

O=S(=O)(Oc1ccc(Cl)cc1)c1ccc(Cl)cc1
inactive: Potency [1] | Potency [2] | Potency [3] | max response [4] -23.5% and -4.71% | Potency [5] | Potency [6] | Potency [7] | Potency [8] | Potency [9] | Potency [10]

NNC(N)=S
inactive: Potency [1] | Potency [2] | Potency [3] | max response [4] 1.23% and 8.52% | Potency [6] | Potency [7] | Potency [8] | Potency [9] | Potency [10]

c1ccc(-c2cccc(-c3ccccc3)c2)cc1
inactive: Potency [1] | Potency [2] | Potency [3] | max response [4] -23.8% | Potency [5] | Potency [6] | Potency [7] | Potency [8] | Potency [9] | Potency [10]

Cc1cc(Cl)ccc1OCCCC(=O)O
inactive: Potency [1] | Potency [2] | Potency [3] | max response [4] 5.09% and 8.04% | Potency [5] | Potency [6] | Potency [7] | Potency [8] | Potency [9] | Potency [10]

CC(O)CCO (configuration not stated)
inactive: Potency [1] | Potency [2] | Potency [3] | max response [4] -0.607% and 26.7% | Potency [5] | Potency [6] | Potency [7] | Potency [8] | Potency [9] | Potency [10]

C1=Cc2cccc3cccc1c23
active: Potency [1] 49 µM
inactive: Potency [2] | Potency [3] | max response [4] -3.56% and 0.553% | Potency [6] | Potency [7] | Potency [8] | Potency [9] | Potency [10]

C=CCN(CC=C)C(=O)C(Cl)Cl
inactive: Potency [1] | Potency [2] | Potency [3] | max response [4] 8.06% and -1.16% | Potency [6] | Potency [7] | Potency [8] | Potency [9]

OCC(O)CO
inactive: Potency [1] | Potency [2] | Potency [3] | max response [4] -4.06% and 6% | Potency [5] | Potency [6] | Potency [7] | Potency [8] | Potency [9] | Potency [10]

CNC(=O)N(C)c1nnc(C(C)(C)C)s1
inactive: Potency [1] | Potency [2] | Potency [3] | max response [4] -13.1% and 0.0487% | Potency [5] | Potency [6] | Potency [7] | Potency [8] | Potency [9] | Potency [10]

CCCCCCCCCCCOC(=O)c1ccccc1C(=O)OCCCCCCCCCCC
inactive: Potency [1] | Potency [2] | Potency [3] | max response [4] 1.36% and 2.6% | Potency [5] | Potency [6] | Potency [7] | Potency [8] | Potency [9] | Potency [10]

COC(=O)c1sccc1S(=O)(=O)NC(=O)Nc1nc(C)nc(OC)n1
inactive: Potency [1] | Potency [2] | Potency [3] | max response [4] 4% and 6.48% | Potency [6] | Potency [7] | Potency [8] | Potency [9]

CCN(CC)C(=O)SCc1ccc(Cl)cc1
inactive: Potency [1] | Potency [2] | Potency [3] | max response [4] -8.77% and 0.16% | Potency [6] | Potency [7] | Potency [8] | Potency [9] | Potency [10]

CCCCC(CC)COC(=O)c1ccc(C(=O)OCC(CC)CCCC)c(C(=O)OCC(CC)CCCC)c1 (configuration not stated)
inactive: Potency [1] | Potency [2] | Potency [3] | max response [4] 0.196% and 3.66% | Potency [6] | Potency [7] | Potency [8] | Potency [9]

CCCCC(CC)COC(=O)Cl (configuration not stated)
inactive: Potency [1] | Potency [2] | Potency [3] | max response [4] 2.04% | Potency [6] | Potency [7] | Potency [8] | Potency [9]

c1ccc(NNc2ccccc2)cc1
active: Potency [1] 24.5 µM
inactive: Potency [2] | Potency [3] | max response [4] -4.96% and -2.46% | Potency [6] | Potency [7] | Potency [8] | Potency [9]

C=C(C)[C@H]1Cc2c(ccc3c2O[C@@H]2COc4cc(OC)c(OC)cc4[C@@H]2C3=O)O1
24.5 µM (active) and inactive: Potency [3]
active: Potency [2] 88.2 nM and 15.5 nM and 107 nM | Potency [4] 55.7 nM and 11 nM and 47.7 nM | Potency [7] 44.2 µM and 27.5 µM | Potency [8] 49.6 µM and 38.9 µM | Potency [9] 24.9 µM and 24.5 µM
inactive: Potency [1] | Potency [5] | Potency [6] | Potency [10]

CCN(CC)C(=O)/C(Cl)=C(\C)OP(=O)(OC)OC
inactive: Potency [1] | Potency [2] | Potency [3] | max response [4] -0.126% and -1.25% | Potency [5] | Potency [6] | Potency [7] | Potency [8] | Potency [9] | Potency [10]

N#Cc1cc(Br)c(O)c(Br)c1
inactive: Potency [1] | Potency [2] | Potency [3] | max response [4] -28.3% and -19.4% | Potency [5] | Potency [6] | Potency [7] | Potency [8] | Potency [9] | Potency [10]

O=P(O)(O)CCCl
inactive: Potency [1] | Potency [2] | Potency [3] | max response [4] -0.529% and 21.1% | Potency [5] | Potency [6] | Potency [7] | Potency [8] | Potency [9] | Potency [10]

CCC(C)c1ccc(O)cc1 (configuration not stated)
inactive: Potency [2] | Potency [3] | max response [4] -20.1% and -0.111% | Potency [7] | Potency [10]
active: Potency [1] 49.4 µM and 43.6 µM | Potency [5] 43.6 µM | Potency [8] 43.6 µM | Potency [9] 43.6 µM

CC(C)N(C(=O)SCC(Cl)=C(Cl)Cl)C(C)C
inactive: Potency [1] | Potency [2] | Potency [3] | max response [4] -12% and 19.1% | Potency [5] | Potency [6] | Potency [7] | Potency [8] | Potency [9] | Potency [10]

CC(C)(c1cc(Cl)c(O)c(Cl)c1)c1cc(Cl)c(O)c(Cl)c1
inactive: Potency [1] | Potency [2] | Potency [3] | max response [4] -12.2% and -31.9% | Potency [5] | Potency [6] | Potency [7] | Potency [8] | Potency [9] | Potency [10]

CCC(C)(C)c1ccc(O)cc1
active: Potency [1] 49.5 µM and 43.6 µM | Potency [5] 49.5 µM and 49 µM | Potency [6] 44.1 µM and 43.6 µM | Potency [8] 49.5 µM and 43.6 µM and 23.9 µM | Potency [9] 44.1 µM and 38.9 µM and 21.3 µM
inactive: Potency [2] | Potency [3] | max response [4] -5.76% and -0.143% | Potency [7] | Potency [10]

CC1(C)C(C=C(Cl)Cl)C1C(=O)OC(C#N)c1cccc(Oc2ccccc2)c1 (configuration not stated)
inactive: Potency [1] | Potency [2] | Potency [3] | max response [4] -14.9% and 6.86% | Potency [5] | Potency [6] | Potency [7] | Potency [8] | Potency [9] | Potency [10]

C=CCc1ccc(OC)cc1
inactive: Potency [1] | Potency [2] | Potency [3] | max response [4] -1.64% and 2.11% | Potency [6] | Potency [7] | Potency [8] | Potency [9]
